Here are results for 64 molecules from PMC4552634, “A New Set of Chemical Starting Points with Plasmodium falciparum Transmission-Blocking Potential for Antimalarial Drug Discovery” (PLoS ONE, 2015).

Structures are written as SMILES. Among all 13,000 compounds or so, about 3,200 (25%) showed an effect of 50% or more. The list shows a part of the results.

In this assay the test system is P. falciparum stage V gametocytes. More on the design: BacTiter-Glo ATP luminescence viability of purified stage V gametocytes in 384-well plates, per cent inhibition versus DMSO. To be noted: 48 h, 5 µM; inhibitor.
As for `Cc1cc(N[C@@H](Cc2ccccc2)C(=O)NCc2cccc(F)c2)nc(NCc2ccccc2C)n1` [TCMDC-134903], the “% Inhibition” value is listed as -28.89%.

Turning to `COc1ccc(-c2nc(NC(=O)Cc3ccc4c(c3)OCCO4)sc2C)cc1` [TCMDC-124374], the “% Inhibition” value is reported as 41.12%.

Regarding `CCc1cn(CC(=O)N(CCOc2ccc(-c3ccc(C(F)(F)F)cc3)cc2)CCN(CC)CC)c(SCc2ccc(F)cc2)nc1=O` [TCMDC-140925], the “% Inhibition” value came to 116.2%.

For `Cc1ccc2[nH]c(C3CCCNC3)c(-c3ccncc3)c2c1` (stereo not drawn) [TCMDC-134505], the “% Inhibition” value worked out at 76.33%.

As to `O=c1cc(NCCC(CNCc2ccc(Br)o2)NCc2cc(Br)cc(Br)c2)[nH]c2ccccc12` (stereo not shown) [TCMDC-140348], the “% Inhibition” value came out at 17.71%.

On to `O=C(c1cc(C(F)(F)F)cc(C(F)(F)F)c1)N1CCC(CCN2CCC3(CC2)C(=O)NCN3c2ccccc2)CC1Cc1ccc(Cl)c(Cl)c1` (stereo not drawn) [TCMDC-141945], for which the “% Inhibition” value was found to be -34.22%.

Take `COc1ccc(C(C(=O)NC2CCN(C[C@H](O)c3ccnc4ccc(OC)cc34)CC2)N2CCN(c3ccc([N+](=O)[O-])cc3)CC2)cc1` (stereo partly shown) [TCMDC-140992]: the “% Inhibition” value was -4.461%.

Consider `CC1(C)S(=O)(=O)CC(O)CS1(=O)=O` [TCMDC-131669], for which the “% Inhibition” value came out at 10.31%.

As to `O=S(=O)(NCCN1CCCC1)c1ccc(-c2cccc(CNCc3ccc(F)cc3)c2)cc1` [TCMDC-132407], the “% Inhibition” value turned out to be 38.56%.

Regarding `COc1ccccc1-c1sccc1C(=O)NC1(c2cc(Cl)cc(Cl)c2)CCCC1` [TCMDC-136461], the “% Inhibition” value is -44%.

For the molecule `O=C(NCCCNc1nc2ccccc2[nH]1)c1cccc(OC(F)(F)F)c1` [TCMDC-140754], the “% Inhibition” value amounted to -24.04%.

For `O=c1cc(NC[C@H]2CCC[C@@H]2NCc2cc(Br)cc(Br)c2)[nH]c2ccccc12` [TCMDC-139655], the “% Inhibition” value was -0.8474%.

For the molecule `Cc1ccc(NC(=O)Nc2ccc(Cl)c(C(F)(F)F)c2)cc1-c1ccc(C(=O)NCCN2CCOCC2)cc1` [TCMDC-133589], the “% Inhibition” value was 4.722%.

In the case of `C[C@H](Cc1ccc(C[C@@H](C)NCC(O)c2cc(Cl)c(N)c(Cl)c2)cc1)NCC(O)c1cc(Cl)c(N)c(Cl)c1` (stereo partly shown) [TCMDC-131548], the “% Inhibition” value was 39.43%.

Turning to `Nc1nc(F)nc2nc[nH]c12` [TCMDC-124283], the “% Inhibition” value amounted to 4.967%.

In the case of `CC(CN1CCN(C)CC1)C(=O)Nc1cccc(-c2ccc(-c3nc4ccccc4[nH]3)s2)c1` (stereo not shown) [TCMDC-137142], the “% Inhibition” value is recorded as -55.57%.

Regarding `CC(C)(NCc1ncc[nH]1)c1nc(-c2ccc(Cl)c(O)c2)c(-c2ccncc2)[nH]1` [TCMDC-140686], the “% Inhibition” value stood at -7.541%.

On to `CCCCCN1CCCN(Cc2cccc(NC(=O)c3ccc(-c4ccccc4)cc3)c2)CC1` [TCMDC-141845], for which the “% Inhibition” value was -85.57%.

As for `CCc1c[nH]c2c(N3CCCS3(=O)=O)cc(C(=O)N[C@@H](Cc3ccccc3)[C@H](O)CNC3CCCCC3)cc12` [TCMDC-135169], the “% Inhibition” value is on record as 49.22%.

With `Cc1ccc(C(=O)Nc2cc(C(F)(F)F)cc(C(F)(F)F)c2)cc1[N+](=O)[O-]` [TCMDC-125645], the “% Inhibition” value is -10.1%.

For `CSc1cccc(NC(=O)c2cc3ccccc3oc2=O)c1` [TCMDC-123616], the “% Inhibition” value worked out at 19.07%.

Take `CCc1sc(-c2cc(Cl)ccc2OC)nc1C(=O)NCCN1CCCCC1` [TCMDC-133716]: the “% Inhibition” value stood at 70.94%.

In the case of `CC(=O)c1ccc(-c2cccc3c(CC(=O)Nc4ccc5nccc(N6CCN(C)CC6)c5c4)cccc23)cc1` [TCMDC-139271], the “% Inhibition” value came out at -10.77%.

Regarding `O=C(NCCN1CCOCC1)c1ccc(N2CCC(Oc3ccc4ccccc4c3)CC2)nc1` [TCMDC-134400], the “% Inhibition” value was 19.81%.

`COc1ccc(-c2cccc(NC(=O)c3cccc(F)c3)c2)cc1CN1CCCN(C)CC1` [TCMDC-132619]: the “% Inhibition” value was 89.96%.

On to `CCN(CC)c1ccc(C(c2ccc(N(CC)CC)cc2)c2cccc([N+](=O)[O-])c2)cc1` [TCMDC-131244], for which the “% Inhibition” value is -3.754%.

Consider `Cc1cc(N[C@@H](Cc2ccccc2)C(=O)Nc2ccccc2)nc(NCCc2ccccn2)n1` [TCMDC-134749], for which the “% Inhibition” value was 53.15%.

Consider `CCC[C@@H]([C@@H](Cc1ccc(C)s1)C(=O)N[C@@H](CNC(C)=O)C(=O)Nc1nccs1)N(O)C=O` [TCMDC-138137], for which the “% Inhibition” value is -97.54%.

`CN1CCN(CCCN(Cc2csc(-c3ccc(CNCc4ccccc4)cc3)n2)C(=O)c2cc(F)cc(F)c2)CC1` [TCMDC-141812]: the “% Inhibition” value was 50.04%.

Take `Cc1cc(OCCCN2CCC(NS(=O)(=O)c3cccc(Br)c3)CC2)c2ccccc2n1` [TCMDC-136279]: the “% Inhibition” value is -49.51%.

For `Cn1cncc1C(=O)Nc1ccc(-c2cccc(-c3nc4ccc(F)cc4[nH]3)c2)cc1` [TCMDC-137056], the “% Inhibition” value is reported as 28.45%.

Turning to `COc1ccc2oc(=O)c(C#N)c(O)c2c1` [TCMDC-131398], the “% Inhibition” value is reported as -8.165%.

With `CCCCCN1CCCC1CNS(=O)(=O)c1cccc(C(=O)Nc2cccc(C(F)(F)F)c2)c1` (stereo not drawn) [TCMDC-133686], the “% Inhibition” value worked out at -82.32%.

Take `CCOc1cc(C=NNc2nc(C)cc(-n3nc(C)cc3C)n2)ccc1O` [TCMDC-124094]: the “% Inhibition” value is reported as 92.61%.

As to `O=C(/C=C/c1ccc(Br)cc1)NCCCCCN1CCC(c2c[nH]c3ccccc23)CC1` [TCMDC-139199], the “% Inhibition” value turned out to be 51.21%.

With `O=[N+]([O-])c1cccc(CNCC2CCN(Cc3ccc(O)cc3)CC2)c1` [TCMDC-141212], the “% Inhibition” value stood at 5.704%.

On to `CC(C)(C)Nc1cc(C2CC2)nc(-c2ccccn2)n1` [TCMDC-124453], for which the “% Inhibition” value was determined as 105.8%.

Take `O=C(Nc1ccc(-c2nc3ccc(NC(=O)c4ccc(Br)cc4)cc3[nH]2)cc1)c1ccc(Br)cc1` [TCMDC-124212]: the “% Inhibition” value is reported as -13.35%.

Regarding `CC(C)(C)c1ccc(CNC(=O)c2ccc(-c3nc4ccc(C(C)(C)C)cc4[nH]3)cc2)cc1` [TCMDC-140455], the “% Inhibition” value worked out at 76.42%.

Regarding `COc1cc2ncnc(Nc3ccc(Br)c(Cl)c3)c2cc1OC` [TCMDC-131909], the “% Inhibition” value is listed as 14.07%.

Regarding `CCCCCCCN(Cc1ccc(OC(C)(C)C(=O)OCC)cc1)C(=O)Cc1ccc(F)cc1F` [TCMDC-131920], the “% Inhibition” value was 13.51%.

For the molecule `CC(=O)Oc1c(C2C=CCCC2)c(OC(C)=O)c2ccccc2c1OC(C)=O` (stereo not shown) [TCMDC-138176], the “% Inhibition” value was 9.671%.

Take `COc1ccc(CCn2c(=N)c(C(=O)NCc3cccnc3)cc3c(=O)n4ccccc4nc32)cc1` [TCMDC-124471]: the “% Inhibition” value is given as 25.4%.

In the case of `O=C(NC1CCC(CN2CCC(c3c[nH]c4ccccc34)CC2)CC1)c1cc(-c2ccccc2Cl)n(-c2cccc(Cl)c2)n1` (stereo not shown) [TCMDC-140354], the “% Inhibition” value is -13.83%.

Take `O=C(Nc1cccnc1)c1cc(C(=O)Nc2cccnc2)cc([N+](=O)[O-])c1` [TCMDC-125067]: the “% Inhibition” value is given as -34.07%.

Take `O=c1[nH]c2c(c(O)c1[N+](=O)[O-])CCC2` [TCMDC-131385]: the “% Inhibition” value is -1.405%.

On to `CCC[C@@H]([C@@H](CC(C)C)C(=O)N[C@@H](CCCCNC(=O)c1ccccn1)C(=O)Nc1nccs1)N(O)C=O` [TCMDC-137550], for which the “% Inhibition” value turned out to be 43.83%.

As to `Cc1c(-c2cccc(CNCCc3ccc(Cl)cc3)c2)cnc(N)c1C` [TCMDC-138274], the “% Inhibition” value was 9.871%.

As for `COc1ccc(NC(=O)c2cccc(Br)c2)cc1N1CCN(CCCCCCCN2CCN(c3cc(NC(=O)c4cccc(Br)c4)ccc3OC)CC2)CC1` [TCMDC-139020], the “% Inhibition” value was 104.8%.

For `COc1ccc(F)cc1-c1csc(N(c2ccc(F)cc2)C2CCNCC2)n1` [TCMDC-136652], the “% Inhibition” value was found to be 68.19%.

As for `O=C1C(c2ccccc2)=C(Nc2ccc(Cl)cc2)c2ccccc21` [TCMDC-125493], the “% Inhibition” value was 32.25%.

On to `COc1ccc(O)cc1Cc1cnc2nc(N)nc(N)c2c1C` [TCMDC-137498], for which the “% Inhibition” value is -65.52%.

`CCCc1cc(C(=O)N[C@@H](Cc2ccccc2)[C@H](O)CNC(C)(C)c2cccc(OC)c2)c(F)c(N2CCCC2=O)c1` [TCMDC-135396]: the “% Inhibition” value was 48.39%.

With `COc1cccc(C(=O)N2CCOC(CCN3CCC(c4ccccc4)CC3)(c3ccc(Cl)c(Cl)c3)C2)c1` (stereo not shown) [TCMDC-135336], the “% Inhibition” value is listed as -36.5%.

Consider `CCN(CC)CCCCCNc1c2ccc(Cl)cc2nc2ccc(OC)cc12` [TCMDC-137514], for which the “% Inhibition” value is listed as 94.78%.

With `CCCOc1cc(NC(=O)Nc2ccnc3ccccc23)cc(OCCC)c1` [TCMDC-139491], the “% Inhibition” value was 3.955%.

As to `CCC(C)(CC)C(=O)n1ncc2c3c(N)nc(N)nc3ccc21` [TCMDC-137335], the “% Inhibition” value amounted to -46.13%.

For the molecule `C[C@@H](CC1CCCCC1)OC(=O)N(C)[C@H]1CCN(C#N)C1` [TCMDC-138501], the “% Inhibition” value worked out at 35.73%.

Consider `COc1ccc(OC)c(NC(=O)c2c(-c3c(F)cccc3Cl)noc2C)c1` [TCMDC-123664], for which the “% Inhibition” value is reported as 2.719%.

Regarding `CCc1cccc(-n2c(=O)c3cccnc3n2CC(=O)NCc2ccccc2Cl)c1` [TCMDC-125159], the “% Inhibition” value was 19.11%.

For the molecule `CCCC(CNCc1cccc(OC(F)(F)F)c1)CNc1cc(=O)c2ccccc2[nH]1` (stereo not shown) [TCMDC-139429], the “% Inhibition” value was found to be 83.68%.

Regarding `COc1ccc(CNCc2ccc(-c3cccc(-c4nc5ccc(C(F)(F)F)cc5[nH]4)c3)cc2)cc1` [TCMDC-132731], the “% Inhibition” value stood at -22.42%.

As for `Fc1ccc2nc(-c3ccc(-c4cccc(CN5CCN(CCN6CCOCC6)CC5)c4)cc3)[nH]c2c1` [TCMDC-133936], the “% Inhibition” value came out at -11.53%.

On to `COc1ccccc1CN1CCC(CNC(=O)c2cc(-c3ccc(N(C)C)cc3)cs2)C1.O=C(O)C(F)(F)F` (stereo not shown) [TCMDC-134451], for which the “% Inhibition” value is 95.05%.

As usually defined, the % Inhibition is the change of the read-out against control, counted positive when it falls.
